Measurements published in PubChem BioAssay.
Active and inactive are the calls of the source.

How the values were obtained:
[1] = biological target: Albumin (Bos taurus) (UniProt P02769); assay: bovine serum albumin binders on microarray, profiling panel, artefact control for SMM control protein annotation, biochemical, small-molecule microarray, Alexa647 label, 635/667 nm fluorescence (AID 1118); settings: BSA-A647 binding, fluorescence 635 nm, higher = more signal;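 also: score merges 667 nm emission intensity and signal-to-noise per printed compound spot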
Sequence of Albumin (Bos taurus) (P02769 whole entry, looked up): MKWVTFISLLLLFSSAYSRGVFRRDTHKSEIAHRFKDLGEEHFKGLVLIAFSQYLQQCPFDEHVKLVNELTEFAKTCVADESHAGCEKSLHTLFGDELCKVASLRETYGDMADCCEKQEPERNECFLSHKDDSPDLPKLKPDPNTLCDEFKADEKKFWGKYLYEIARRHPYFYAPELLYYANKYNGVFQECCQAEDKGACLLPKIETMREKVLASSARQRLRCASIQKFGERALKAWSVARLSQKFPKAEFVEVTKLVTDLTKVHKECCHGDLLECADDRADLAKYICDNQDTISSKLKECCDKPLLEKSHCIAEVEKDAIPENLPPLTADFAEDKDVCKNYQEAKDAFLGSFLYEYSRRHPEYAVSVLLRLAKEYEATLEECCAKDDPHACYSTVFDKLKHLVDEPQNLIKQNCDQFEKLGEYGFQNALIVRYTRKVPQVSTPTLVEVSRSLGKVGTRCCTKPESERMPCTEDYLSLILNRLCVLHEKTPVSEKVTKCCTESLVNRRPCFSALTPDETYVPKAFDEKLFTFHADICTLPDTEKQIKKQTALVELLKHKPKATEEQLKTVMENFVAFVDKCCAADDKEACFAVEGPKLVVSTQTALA

[2] = small-molecule microarray binders of probe aXIP, primary screen, biochemical, NeuroSMM set, 635/667 nm fluorescence (AID 1119); settings: higher = more signal, called active from +8 up or from −8 down;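 also: probe is the protein aXip251-270 applied at 1 µg/mL to compound-printed slides; binding of probe to printed compounds measured as 667 nm fluorescence plus signal to noise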
[3] = small-molecule binders of probe aNOTCH3, primary screen, biochemical, small-molecule microarray, 635/667 nm fluorescence (AID 1120); settings: higher = more signal;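 also: probe is a biotin-tagged antibody raised against NOTCH3 rather than NOTCH3 protein; score merges spot fluorescence near 667 nm with spot signal to noise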
[4] = small-molecule binders of probe aNOTCH2, primary screen, biochemical, small-molecule microarray, 635/667 nm fluorescence (AID 1121); settings: higher = more signal;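 also: score merges feature fluorescence read at 667 nm with its signal to noise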
[5] = biological target: Carbonic anhydrase 2 (Homo sapiens) (UniProt P00918); assay: CAII small-molecule binders, profiling panel, biochemical, small-molecule microarray, Alexa647-labelled CAII (AID 1122); settings: CAII-A647 binding fluorescence, higher = more signal
[6] = COS7 lysate on small-molecule microarray, probe aHis, 635 nm (AID 1123); settings: COS7 cell lysate, fluorescence, higher = more signal;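 also: z-score combines 667nm fluorescence intensity with signal-to-noise per printed compound spot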
[7] = compound binding in COS7 lysate, probe aLAP1, primary screen, cell lysate, small-molecule microarray (AID 1124); settings: probe aLAP1, fluorescence, higher = more signal;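 also: lysate comes from COS7 cells expressing LAP1 and is applied at 0.3 µg/mL; score merges spot fluorescence near 667 nm with signal-to-noise over triplicate slides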
[8] = tested on: Sam68 (KHDRBS1); assay: Sam68 small-molecule binders, primary screen, biochemical, small-molecule microarray, 635 nm fluorescence (AID 1125); settings: small-molecule microarray binding, higher = more signal;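 also: score merges 667 nm channel intensity with signal to noise over triplicate slides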
[9] = tested on: Chordin-like protein 2 (CHRDL2); assay: CHRDL2 small-molecule binders, primary screen, biochemical, small-molecule microarray, 635 nm fluorescence (AID 1126); settings: small-molecule microarray binding, fluorescence 635 nm; higher = more signal;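 also: printed compound slides probed with Chrdl2 protein at 4 µg/mL for 1 h at 4 C; score merges 667 nm emission intensity with signal to noise over three replicate slides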
[10] = biological target: Concanavalin-A (Canavalia ensiformis) (UniProt P02866); assay: ConA small-molecule binders, primary screen, artefact control for SMM control protein annotation, biochemical, small-molecule microarray, Alexa647 label, 635 nm (AID 1127); settings: ConA-A647 binding fluorescence, higher = more signal;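 also: z combines 667 nm emission intensity with signal-to-noise across three replicate slides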
Sequence of Concanavalin-A (Canavalia ensiformis) (P02866 whole entry, looked up): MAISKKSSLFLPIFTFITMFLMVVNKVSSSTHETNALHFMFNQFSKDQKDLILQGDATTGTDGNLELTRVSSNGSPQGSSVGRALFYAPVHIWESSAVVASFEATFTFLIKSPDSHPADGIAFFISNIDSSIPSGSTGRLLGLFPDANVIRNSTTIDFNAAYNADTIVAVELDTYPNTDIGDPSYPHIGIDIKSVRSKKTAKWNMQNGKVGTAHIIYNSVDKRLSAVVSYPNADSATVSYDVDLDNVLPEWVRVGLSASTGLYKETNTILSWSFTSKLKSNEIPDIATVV

[11] = anti-His antibody binders, primary screen, artefact control for SMM control protein annotation, biochemical, small-molecule microarray, 635 nm fluorescence (AID 1128); settings: anti-His Alexa647 antibody binding, higher = more signal;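 also: score merges feature fluorescence with signal-to-noise for each printed compound spot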
[12] = tested on: Human papillomavirus type 1a E7 protein (residues 1-88); assay: HPV1a E7 small-molecule binders, primary screen, biochemical, small-molecule microarray, residues 1-88, 635 nm (AID 1129); settings: small-molecule microarray binding, fluorescence 635 nm; higher = more signal
[13] = biological target: Focal adhesion kinase 1 (Homo sapiens) (UniProt Q05397); assay: small-molecule microarray binders of FAK, primary screen, biochemical, 635/667 nm fluorescence, BSA, DTT (AID 1130); settings: PTK2 binding, 635 nm fluorescence, higher = more signal;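 also: composite of spot emission at 667 nm and signal to noise over triplicate slides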
Sequence of Focal adhesion kinase 1 (Homo sapiens) (Q05397 whole entry, looked up): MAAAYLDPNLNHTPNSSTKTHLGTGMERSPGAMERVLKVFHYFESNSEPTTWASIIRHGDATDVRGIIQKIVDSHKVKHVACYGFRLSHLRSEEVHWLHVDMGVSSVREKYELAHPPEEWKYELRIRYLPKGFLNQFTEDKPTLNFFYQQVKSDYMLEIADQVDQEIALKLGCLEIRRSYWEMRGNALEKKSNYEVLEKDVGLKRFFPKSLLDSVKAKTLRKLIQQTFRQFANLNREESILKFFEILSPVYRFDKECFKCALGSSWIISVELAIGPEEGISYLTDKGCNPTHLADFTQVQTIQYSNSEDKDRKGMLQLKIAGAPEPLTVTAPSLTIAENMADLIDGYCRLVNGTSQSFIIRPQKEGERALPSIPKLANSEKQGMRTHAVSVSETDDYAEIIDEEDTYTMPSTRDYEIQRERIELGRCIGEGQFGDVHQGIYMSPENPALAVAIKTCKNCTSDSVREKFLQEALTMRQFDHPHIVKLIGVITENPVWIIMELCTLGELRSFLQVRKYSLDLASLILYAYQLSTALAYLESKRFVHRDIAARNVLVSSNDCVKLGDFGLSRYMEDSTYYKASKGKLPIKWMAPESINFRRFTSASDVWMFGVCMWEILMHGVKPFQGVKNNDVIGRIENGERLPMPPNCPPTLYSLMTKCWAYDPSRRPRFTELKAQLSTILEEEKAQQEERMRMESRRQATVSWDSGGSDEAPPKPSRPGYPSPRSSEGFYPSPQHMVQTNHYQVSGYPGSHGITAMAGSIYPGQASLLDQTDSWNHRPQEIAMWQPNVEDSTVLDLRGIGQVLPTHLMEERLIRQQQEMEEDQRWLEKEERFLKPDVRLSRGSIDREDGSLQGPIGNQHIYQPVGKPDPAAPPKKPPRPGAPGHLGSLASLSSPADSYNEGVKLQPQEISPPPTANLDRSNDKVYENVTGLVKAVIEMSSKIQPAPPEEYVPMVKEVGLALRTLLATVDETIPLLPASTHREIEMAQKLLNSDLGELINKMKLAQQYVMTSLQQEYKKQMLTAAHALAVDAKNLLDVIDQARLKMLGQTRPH

[14] = tested on: Fibrinogen (Alexa647-labelled); assay: fibrinogen binders on compound microarrays, profiling panel, artefact control for SMM control-protein annotation, biochemical, small-molecule microarray, 635/667 nm fluorescence (AID 1131); settings: fibrinogen-A647 binding fluorescence, higher = more signal;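 also: z-score merges 667 nm fluorescence with per-spot signal-to-noise over triplicate slides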
[15] = biological target: Follistatin (Homo sapiens) (UniProt P19883); assay: follistatin binders on small-molecule microarrays, primary screen, biochemical, small-molecule microarray, 635/667 nm fluorescence (AID 1132); settings: FST binding, 635 nm fluorescence, higher = more signal
Sequence of Follistatin (Homo sapiens) (P19883 whole entry, looked up): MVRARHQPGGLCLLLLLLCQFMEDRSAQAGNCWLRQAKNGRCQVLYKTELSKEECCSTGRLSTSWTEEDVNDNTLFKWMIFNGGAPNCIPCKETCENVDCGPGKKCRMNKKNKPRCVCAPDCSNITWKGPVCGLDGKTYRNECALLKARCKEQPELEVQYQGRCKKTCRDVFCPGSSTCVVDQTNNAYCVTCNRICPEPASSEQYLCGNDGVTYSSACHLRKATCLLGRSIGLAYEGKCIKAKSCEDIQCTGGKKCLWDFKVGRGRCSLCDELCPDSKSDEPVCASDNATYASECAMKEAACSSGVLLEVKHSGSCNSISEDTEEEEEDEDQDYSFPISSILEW

[16] = biological target: Fibroblast growth factor 2 (Homo sapiens) (UniProt P09038); assay: FGF2 binders on small-molecule microarrays, primary screen, biochemical, small-molecule microarray, 635/667 nm fluorescence (AID 1133); settings: small-molecule microarray binding, FGF2, fluorescence 635/667; higher = more signal
Sequence of Fibroblast growth factor 2 (Homo sapiens) (P09038 whole entry, looked up): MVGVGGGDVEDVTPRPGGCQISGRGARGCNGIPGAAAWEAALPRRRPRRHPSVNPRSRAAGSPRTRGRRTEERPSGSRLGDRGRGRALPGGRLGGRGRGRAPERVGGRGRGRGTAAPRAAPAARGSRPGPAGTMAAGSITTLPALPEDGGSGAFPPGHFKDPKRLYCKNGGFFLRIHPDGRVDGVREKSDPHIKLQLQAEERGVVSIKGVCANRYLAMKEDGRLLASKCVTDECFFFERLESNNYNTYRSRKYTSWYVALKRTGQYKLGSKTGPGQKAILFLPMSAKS

[17] = mitochondrial membrane potential change in A549 cells, profiling panel, cell-based, JC-1 fluorescence, basal, 24 h, 100 nL (AID 1138); settings: higher = more signal;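 also: A549 lung adenocarcinoma cells under basal conditions with no added stimulus; test concentration not given here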
[18] = tested on: Lefty1; assay: Lefty1 binders on small-molecule microarrays, primary screen, biochemical, small-molecule microarray, 635/667 nm fluorescence (AID 1139); settings: small-molecule microarray binding, fluorescence 635/667; higher = more signal
[19] = tested on: wheat germ agglutinin (Triticum aestivum), Alexa647-labelled; assay: wheat germ agglutinin binders on compound microarrays, profiling panel, artefact control for SMM control-protein annotation, biochemical, small-molecule microarray, 635/667 nm fluorescence (AID 1140); settings: WGA-A647 binding, 635 nm fluorescence, higher = more signal;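 also: score merges 667 nm feature emission with signal to noise over triplicate slides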
[20] = biological target: Luciferin 4-monooxygenase (Photinus pyralis) (UniProt P08659); assay: firefly luciferase enzyme inhibitors, primary screen, biochemical, luminescence, purified enzyme, 2006 set (AID 1141); settings: SteadyGlo luminescence, 30 min, higher = more signal, called active from +8 up or from −8 down;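 also: cell-free assay with purified firefly luciferase at 100 ng per well in PBS; test concentration not given here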
Sequence of Luciferin 4-monooxygenase (Photinus pyralis) (P08659 whole entry, looked up): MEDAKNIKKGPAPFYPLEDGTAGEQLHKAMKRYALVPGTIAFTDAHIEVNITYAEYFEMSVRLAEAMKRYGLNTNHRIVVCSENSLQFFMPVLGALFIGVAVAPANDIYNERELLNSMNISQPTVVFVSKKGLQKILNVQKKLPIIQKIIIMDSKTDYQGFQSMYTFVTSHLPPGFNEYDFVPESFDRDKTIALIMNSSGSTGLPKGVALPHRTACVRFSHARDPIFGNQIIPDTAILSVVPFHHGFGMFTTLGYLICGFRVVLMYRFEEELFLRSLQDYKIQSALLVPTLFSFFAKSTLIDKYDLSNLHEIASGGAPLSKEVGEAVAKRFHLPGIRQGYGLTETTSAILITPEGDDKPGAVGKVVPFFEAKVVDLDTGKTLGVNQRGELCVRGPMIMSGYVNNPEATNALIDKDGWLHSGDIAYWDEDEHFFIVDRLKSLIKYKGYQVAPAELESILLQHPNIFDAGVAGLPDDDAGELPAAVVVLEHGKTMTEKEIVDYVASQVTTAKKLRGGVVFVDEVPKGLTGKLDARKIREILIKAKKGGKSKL

| SMILES | composite z-score [1] | composite Z-score [2] | composite z-score [3] | composite z-score [4] | composite z-score [5] | composite z-score [6] | composite z-score [7] | composite z-score [8] | composite z-score [9] | composite z-score [10] | composite z-score [11] | composite z-score [12] | composite z-score [13] | composite z-score [14] | composite z-score [15] | composite z-score [16] | z-score [17] | composite z-score [18] | composite z-score [19] | z-score [20] |
| --- | --- | --- | --- | --- | --- | --- | --- | --- | --- | --- | --- | --- | --- | --- | --- | --- | --- | --- | --- | --- |
| O=C1c2ccccc2[C@](Cc2ccccc2I)(C(=O)NCC(F)(F)F)[C@H](c2ccc(CO)cc2)N1Cc1ccccc1 | 0.684 | 0.341 (inactive) | -0.0183 | -0.112 | 0.593 | 2.19 | 0.321 | 1.18 | -0.213 | 1.11 | 0.0638 | 1.17 | 0.77 | 0.97 | 1.14 | -0.0189 | 0.71 | 0.343 | 0.469 | 0.875 (inactive) |
| COC(=O)c1ccc(OC)c(/C=C\CC(CCc2ccccc2)OC(C)=O)c1 (stereo not given) | 0.804 | -0.376 (inactive) | -0.272 | -0.196 | 0.557 | -0.14 | 0.275 | -0.0896 | 0.204 | 0.0426 | -0.281 | -0.133 | 0.377 | -0.177 | 0.457 | -0.293 | 0.293 | 0.222 | 0.476 | -0.558 (inactive) |
| CC1C=C(CCCO)C=C(C(=O)OCCS(C)(=O)=O)C(C(=O)OCCS(C)(=O)=O)=CN1Cc1cccc(OC(F)(F)F)c1 (stereo not given) | 1.03 | -0.115 (inactive) | 0.0929 | 0.0231 | 0.749 | 2.22 | 1.11 | 1.21 | -0.815 | 1.08 | 1 | 0.799 | -0.0696 | 1.02 | 0.0361 | -0.356 | 0.848 | -0.309 | 0.785 | -0.234 (inactive) |
| COC(=O)C(CC#Cc1ccc2c(c1)[C@]1(C(=O)N2)[C@H](c2ccc(OCCO)cc2)N2[C@H](c3ccccc3)[C@H](c3ccccc3)OC(=O)[C@H]2[C@@H]1C(=O)O)C(=O)OC | 0.803 | 0.419 (inactive) | 0.328 | 0.224 | 0.724 | 1.37 | 0.26 | 1.28 | 0.368 | 1.15 | 3.08 | 1.19 | 1.38 | 0.915 | 0.915 | 0.228 | 0.161 | 0.861 | 1.1 | -3.07 (inactive) |
| CCOC(=O)C[C@H]1[C@H](OC(=O)Cc2ccc3c(c2)OCO3)[C@@H](NC(=O)c2ccccc2)c2cc(OCCCO)ccc2N1C(=O)c1ccc2ccccc2n1 | 0.645 | 0.375 (inactive) | -0.226 | -0.147 | 0.08 | 0.526 | -0.145 | 0.679 | 0.127 | 1.1 | 0.0936 | 0.445 | -0.0584 | 0.204 | 0.166 | 0.77 | 0.925 | 0.447 | 0.473 | -1.43 (inactive) |
| O=C1O[C@H](c2ccccc2)[C@H](c2ccccc2)N2[C@H]1[C@@H](C(=O)NC[C@H](O)c1ccccc1)[C@]1(C(=O)Nc3ccccc31)[C@H]2c1ccccc1OCCO | 0.426 | 0.16 (inactive) | -0.171 | -0.138 | 0.613 | 1.84 | 0.571 | 0.772 | 0.0939 | 1.02 | 2.24 | 1.22 | 0.271 | 0.916 | 0.455 | 0.538 | -0.789 | 0.799 | 0.356 | -11 (active) |
| COc1ccc([Si](C)(C)[C@@H]2[C@@H](CCO)O[C@]3(C(=O)N(Cc4ccccc4)c4ccc(N5C(=O)COc6ccccc65)cc43)[C@H]2C)cc1 | 0.187 | 0.685 (inactive) | -0.0077 | -0.0731 | 0.426 | 0.841 | 0.719 | 0.929 | -0.237 | 0.822 | 0.807 | 1.13 | 0.294 | 0.191 | 0.197 | -0.177 | -0.081 | 0.351 | 0.622 | 0.806 (inactive) |
| CO[C@H]1O[C@H](CO)[C@@H](OC(=O)c2ccc(Br)cc2)[C@@H]2OC(=O)[C@H](Cc3cccc(Br)c3)C/C=C/C[C@@H](Cc3cccc(Br)c3)C(=O)O[C@@H]12 | 0.695 | 0.528 (inactive) | 0.119 | -0.0486 | 0.439 | 0.806 | 0.72 | 1.18 | 0.511 | 0.583 | 1.58 | 1.05 | 0.214 | 0.647 | 1.02 | 0.897 | 1.02 | 0.442 | 0.31 | 0.0021 (inactive) |
| CC1=C2[C@@H](CCc3ccccc3)OB(O)C[C@@H]2[C@@H]2C(=O)C=CC(=O)[C@@H]2C1 | 0.393 | 1.64 (inactive) | -0.0677 | 0.0777 | 0.298 | -0.0088 | 0.0435 | 1.01 | 0.483 | 0.793 | 0.892 | 0.339 | -0.512 | 0.565 | 1.12 | 1 | -1.2 | 0.845 | 0.469 | -3.34 (inactive) |
| COC(=O)[C@]1(Cc2ccccc2N=[N+]=[N-])N=C(c2ccc(OCCCO)cc2)O[C@@H]1c1ccccc1 | -0.274 | 0.747 (inactive) | 0.0773 | -0.0487 | 0.412 | 1.82 | 0.225 | 0.622 | -1.1 | 0.458 | 0.334 | 1.09 | -0.141 | 0.215 | 0.313 | -0.101 | 1.02 | -0.489 | 0.244 | -2.2 (inactive) |
| O=C(N1CCOCC1)[C@@]1(CCS(=O)(=O)c2ccccc2)COC(c2ccc(OCCCO)cc2)=N1 | 0.39 | 0.667 (inactive) | -0.0073 | -0.191 | 0.704 | 2.45 | -0.0296 | 0.605 | -0.034 | -0.257 | 0.436 | 1.18 | 0.307 | -0.71 | -0.176 | 0.974 | -0.336 | -1.32 | -0.204 | 0.735 (inactive) |
